# Experimental data: paper PMC7862700, “An all-to-all approach to the identification of sequence-specific readers for epigenetic DNA modifications on cytosine”
# Key:
# Test in all cases: DAPPL (digital affinity profiling via proximity ligation, sequencing); 10 mM Tris-HCl pH 7.5, 50 mM NaCl, 1 mM DTT, 4% glycerol, room temperature, 30 min; GST-TFs on glutathione beads, 16-mer random dsDNA library, 0.1% formaldehyde crosslink after washing; high values mean tight binding
# Conditions in all cases: protein: recombinant; tags: N-terminal GST; dsDNA, one strand shown
# ELK1 = target: T1, ELK1 (Homo sapiens, UniProt P19419 1-428)
# T1 sequence: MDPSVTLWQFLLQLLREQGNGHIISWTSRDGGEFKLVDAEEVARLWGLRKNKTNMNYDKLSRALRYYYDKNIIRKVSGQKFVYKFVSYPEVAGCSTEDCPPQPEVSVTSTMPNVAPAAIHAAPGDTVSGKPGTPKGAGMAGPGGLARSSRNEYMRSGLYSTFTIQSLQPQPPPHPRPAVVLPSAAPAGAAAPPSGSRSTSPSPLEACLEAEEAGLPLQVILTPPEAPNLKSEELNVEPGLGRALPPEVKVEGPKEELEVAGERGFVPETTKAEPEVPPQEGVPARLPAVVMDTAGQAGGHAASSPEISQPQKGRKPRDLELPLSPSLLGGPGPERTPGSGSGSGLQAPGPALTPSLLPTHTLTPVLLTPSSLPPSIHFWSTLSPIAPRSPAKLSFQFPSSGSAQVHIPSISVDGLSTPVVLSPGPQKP
# Outline: (§1)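 Sequencing on an Illumina NextSeq500 followed washing, crosslinking with 0.1% formaldehyde, proximity ligation (BsaI/T4 ligase, 1 h, 37 °C) and PCR amplification of pools that had been incubated for 30 min at room temperature with 200 nmole of a random double-stranded 16-mer DNA library in Tris/NaCl/DTT/glycerol buffer. Each pool held DNA-barcoded human transcription factors, expressed in yeast as GST fusions and captured on glutathione beads, plus a tag-only sample. Binding signal is a hexamer's read frequency for a factor divided by its frequency in the tag-only sample.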
# GABPA = target: T2, GABPA (Homo sapiens, UniProt Q06546 1-454)
# T2 sequence: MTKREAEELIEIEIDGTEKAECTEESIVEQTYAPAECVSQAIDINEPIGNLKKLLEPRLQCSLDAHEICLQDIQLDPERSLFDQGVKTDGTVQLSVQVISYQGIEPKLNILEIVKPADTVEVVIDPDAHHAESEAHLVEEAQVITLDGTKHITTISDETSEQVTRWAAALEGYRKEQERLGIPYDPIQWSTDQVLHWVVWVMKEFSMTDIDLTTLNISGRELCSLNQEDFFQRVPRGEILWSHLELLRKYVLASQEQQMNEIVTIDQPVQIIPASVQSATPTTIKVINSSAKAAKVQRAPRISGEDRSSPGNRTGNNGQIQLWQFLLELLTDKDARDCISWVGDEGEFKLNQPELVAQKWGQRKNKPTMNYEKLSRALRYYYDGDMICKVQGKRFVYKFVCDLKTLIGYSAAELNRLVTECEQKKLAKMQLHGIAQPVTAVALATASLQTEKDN
# Outline: as §1
# ERG = target: T3, ERG (Homo sapiens, UniProt P11308 1-479)
# T3 sequence: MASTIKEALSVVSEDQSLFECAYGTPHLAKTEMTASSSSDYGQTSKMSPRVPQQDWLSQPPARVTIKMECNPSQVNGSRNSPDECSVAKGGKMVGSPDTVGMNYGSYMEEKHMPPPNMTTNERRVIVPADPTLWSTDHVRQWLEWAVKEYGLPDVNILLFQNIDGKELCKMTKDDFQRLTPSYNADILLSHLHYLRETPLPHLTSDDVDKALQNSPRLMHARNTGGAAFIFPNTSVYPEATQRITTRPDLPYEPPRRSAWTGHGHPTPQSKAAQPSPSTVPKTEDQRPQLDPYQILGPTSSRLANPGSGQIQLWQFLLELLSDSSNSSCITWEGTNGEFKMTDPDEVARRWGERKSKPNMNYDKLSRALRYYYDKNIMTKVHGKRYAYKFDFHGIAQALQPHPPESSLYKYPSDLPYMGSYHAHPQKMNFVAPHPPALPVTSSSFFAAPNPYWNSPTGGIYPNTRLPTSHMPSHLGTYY
# Outline: as §1
# ELF1 = ELF1 (Homo sapiens, UniProt P32519 1-619)
# ELF1, sequence (P32519 whole entry): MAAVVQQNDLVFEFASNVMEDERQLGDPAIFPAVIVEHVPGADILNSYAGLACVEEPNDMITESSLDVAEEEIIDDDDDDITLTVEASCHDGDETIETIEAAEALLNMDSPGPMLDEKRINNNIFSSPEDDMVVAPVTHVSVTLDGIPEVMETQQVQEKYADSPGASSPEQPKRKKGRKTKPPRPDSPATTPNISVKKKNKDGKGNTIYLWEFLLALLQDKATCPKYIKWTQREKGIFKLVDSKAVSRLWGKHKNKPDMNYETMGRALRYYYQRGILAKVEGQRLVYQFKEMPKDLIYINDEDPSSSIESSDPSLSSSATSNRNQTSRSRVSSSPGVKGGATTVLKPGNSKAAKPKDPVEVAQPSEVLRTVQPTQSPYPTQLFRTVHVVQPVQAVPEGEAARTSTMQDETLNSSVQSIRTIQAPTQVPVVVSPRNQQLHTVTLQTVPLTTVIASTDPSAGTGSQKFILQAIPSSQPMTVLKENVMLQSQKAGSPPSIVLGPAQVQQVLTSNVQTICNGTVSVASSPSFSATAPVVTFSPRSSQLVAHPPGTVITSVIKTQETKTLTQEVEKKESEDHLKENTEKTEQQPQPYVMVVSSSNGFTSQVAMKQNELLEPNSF
# Outline: as §1
# EHF = target: T4, EHF (Homo sapiens, UniProt Q9NZC4 1-300)
# T4 sequence: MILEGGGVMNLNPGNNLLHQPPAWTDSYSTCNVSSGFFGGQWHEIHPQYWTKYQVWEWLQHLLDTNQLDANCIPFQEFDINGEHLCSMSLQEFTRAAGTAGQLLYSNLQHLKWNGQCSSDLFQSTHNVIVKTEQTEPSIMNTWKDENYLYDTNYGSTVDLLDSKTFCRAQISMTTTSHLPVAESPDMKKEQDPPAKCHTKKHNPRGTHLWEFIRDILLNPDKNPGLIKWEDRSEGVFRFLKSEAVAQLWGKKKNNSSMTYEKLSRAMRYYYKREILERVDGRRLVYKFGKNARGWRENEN
# Outline: as §1
# FEV = target: T5, FEV (Homo sapiens, UniProt Q99581 1-238)
# T5 sequence: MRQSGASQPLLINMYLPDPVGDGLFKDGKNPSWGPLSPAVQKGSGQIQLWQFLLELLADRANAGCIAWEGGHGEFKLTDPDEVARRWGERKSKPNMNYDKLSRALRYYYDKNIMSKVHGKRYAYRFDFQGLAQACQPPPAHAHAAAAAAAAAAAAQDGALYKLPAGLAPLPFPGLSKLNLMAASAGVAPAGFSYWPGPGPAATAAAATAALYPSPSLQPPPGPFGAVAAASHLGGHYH
# Outline: as §1
# ETV5 = ETV5 (Homo sapiens, UniProt P41161 1-510)
# ETV5, sequence (P41161 whole entry): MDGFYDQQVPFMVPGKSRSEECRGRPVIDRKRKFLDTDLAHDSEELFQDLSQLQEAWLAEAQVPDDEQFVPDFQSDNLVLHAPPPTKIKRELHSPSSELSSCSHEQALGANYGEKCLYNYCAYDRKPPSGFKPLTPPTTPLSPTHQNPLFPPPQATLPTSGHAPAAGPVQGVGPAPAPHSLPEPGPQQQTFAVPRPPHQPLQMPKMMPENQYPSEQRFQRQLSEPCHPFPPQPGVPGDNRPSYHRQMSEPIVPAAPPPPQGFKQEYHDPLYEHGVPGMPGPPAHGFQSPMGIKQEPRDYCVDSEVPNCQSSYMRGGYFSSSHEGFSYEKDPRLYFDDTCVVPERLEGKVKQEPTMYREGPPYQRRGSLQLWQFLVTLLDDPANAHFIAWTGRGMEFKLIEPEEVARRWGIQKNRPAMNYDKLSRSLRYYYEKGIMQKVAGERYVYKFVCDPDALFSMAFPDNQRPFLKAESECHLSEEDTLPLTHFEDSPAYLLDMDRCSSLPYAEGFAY
# Outline: as §1
# ELF4 = ELF4 (Homo sapiens, UniProt Q99607 1-663)
# ELF4, sequence (Q99607 whole entry): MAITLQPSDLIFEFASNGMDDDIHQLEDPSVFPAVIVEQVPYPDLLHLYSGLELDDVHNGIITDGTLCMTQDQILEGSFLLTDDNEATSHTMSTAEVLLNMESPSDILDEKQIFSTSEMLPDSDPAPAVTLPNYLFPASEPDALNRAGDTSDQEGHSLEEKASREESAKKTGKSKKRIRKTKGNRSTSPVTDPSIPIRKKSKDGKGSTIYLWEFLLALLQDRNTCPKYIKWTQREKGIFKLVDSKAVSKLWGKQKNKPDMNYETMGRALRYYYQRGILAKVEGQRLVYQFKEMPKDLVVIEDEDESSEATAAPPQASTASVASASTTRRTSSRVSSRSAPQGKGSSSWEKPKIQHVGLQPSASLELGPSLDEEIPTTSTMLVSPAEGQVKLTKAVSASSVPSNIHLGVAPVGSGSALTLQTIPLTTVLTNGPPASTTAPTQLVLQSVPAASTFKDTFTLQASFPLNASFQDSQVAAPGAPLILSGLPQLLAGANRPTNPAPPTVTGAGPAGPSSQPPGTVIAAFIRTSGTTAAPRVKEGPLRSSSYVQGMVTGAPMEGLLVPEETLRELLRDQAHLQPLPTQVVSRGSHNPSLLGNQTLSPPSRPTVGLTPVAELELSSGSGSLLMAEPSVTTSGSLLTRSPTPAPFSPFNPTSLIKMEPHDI
# Outline: as §1
# ELK4 = target: T6, ELK4 (Homo sapiens, UniProt P28324-2 1-405)
# T6 sequence: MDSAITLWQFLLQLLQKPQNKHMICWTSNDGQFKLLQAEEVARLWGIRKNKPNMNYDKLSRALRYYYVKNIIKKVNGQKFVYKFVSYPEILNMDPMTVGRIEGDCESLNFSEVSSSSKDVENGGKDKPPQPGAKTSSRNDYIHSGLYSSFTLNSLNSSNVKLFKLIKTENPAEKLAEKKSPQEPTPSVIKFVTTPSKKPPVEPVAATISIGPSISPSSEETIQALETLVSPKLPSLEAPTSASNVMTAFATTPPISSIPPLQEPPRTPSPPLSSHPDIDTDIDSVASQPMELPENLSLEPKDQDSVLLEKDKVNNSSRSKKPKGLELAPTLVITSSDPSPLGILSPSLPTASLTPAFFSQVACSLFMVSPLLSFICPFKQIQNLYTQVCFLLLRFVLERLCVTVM
# Outline: as §1
# ETV2 = target: T7, ETV2 (Homo sapiens, UniProt O00321 1-342)
# T7 sequence: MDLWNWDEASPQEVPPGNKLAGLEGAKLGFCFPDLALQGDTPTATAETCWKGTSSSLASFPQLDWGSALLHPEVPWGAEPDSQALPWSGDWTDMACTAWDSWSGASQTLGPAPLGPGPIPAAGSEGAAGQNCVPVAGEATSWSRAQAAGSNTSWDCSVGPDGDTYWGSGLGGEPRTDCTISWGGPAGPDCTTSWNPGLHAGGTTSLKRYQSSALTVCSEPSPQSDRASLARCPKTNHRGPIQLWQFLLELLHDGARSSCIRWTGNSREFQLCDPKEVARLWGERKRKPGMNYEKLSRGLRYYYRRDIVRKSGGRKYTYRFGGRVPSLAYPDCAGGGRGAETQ
# Outline: as §1
# ELF3 = target: T8, ELF3 (Homo sapiens, UniProt P78545 1-371)
# T8 sequence: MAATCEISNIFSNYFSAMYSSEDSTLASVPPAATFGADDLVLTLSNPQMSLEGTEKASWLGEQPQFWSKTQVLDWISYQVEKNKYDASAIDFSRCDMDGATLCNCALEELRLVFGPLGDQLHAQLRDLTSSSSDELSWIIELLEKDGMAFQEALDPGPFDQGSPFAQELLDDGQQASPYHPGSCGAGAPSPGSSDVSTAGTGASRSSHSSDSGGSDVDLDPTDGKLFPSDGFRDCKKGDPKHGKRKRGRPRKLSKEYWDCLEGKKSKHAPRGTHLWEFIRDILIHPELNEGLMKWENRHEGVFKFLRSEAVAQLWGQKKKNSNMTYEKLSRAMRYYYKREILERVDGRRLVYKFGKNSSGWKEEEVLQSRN
# Outline: as §1
# ETV1 = ETV1 (Homo sapiens, UniProt P50549 1-477)
# ETV1, sequence (P50549 whole entry): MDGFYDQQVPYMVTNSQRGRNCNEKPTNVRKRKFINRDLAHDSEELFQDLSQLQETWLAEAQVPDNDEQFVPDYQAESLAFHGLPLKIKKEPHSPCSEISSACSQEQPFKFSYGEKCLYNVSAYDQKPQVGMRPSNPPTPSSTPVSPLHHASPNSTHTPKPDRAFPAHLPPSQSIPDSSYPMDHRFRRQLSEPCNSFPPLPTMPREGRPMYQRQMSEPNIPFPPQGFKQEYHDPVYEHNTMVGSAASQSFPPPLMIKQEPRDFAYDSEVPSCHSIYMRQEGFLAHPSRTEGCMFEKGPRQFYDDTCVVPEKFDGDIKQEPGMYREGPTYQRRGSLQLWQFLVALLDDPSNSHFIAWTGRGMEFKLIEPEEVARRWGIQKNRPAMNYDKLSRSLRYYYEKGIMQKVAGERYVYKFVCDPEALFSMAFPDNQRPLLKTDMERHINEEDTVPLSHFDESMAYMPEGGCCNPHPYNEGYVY
# Outline: as §1
# ERF = target: T9, ERF (Homo sapiens, UniProt P50548 1-548)
# T9 sequence: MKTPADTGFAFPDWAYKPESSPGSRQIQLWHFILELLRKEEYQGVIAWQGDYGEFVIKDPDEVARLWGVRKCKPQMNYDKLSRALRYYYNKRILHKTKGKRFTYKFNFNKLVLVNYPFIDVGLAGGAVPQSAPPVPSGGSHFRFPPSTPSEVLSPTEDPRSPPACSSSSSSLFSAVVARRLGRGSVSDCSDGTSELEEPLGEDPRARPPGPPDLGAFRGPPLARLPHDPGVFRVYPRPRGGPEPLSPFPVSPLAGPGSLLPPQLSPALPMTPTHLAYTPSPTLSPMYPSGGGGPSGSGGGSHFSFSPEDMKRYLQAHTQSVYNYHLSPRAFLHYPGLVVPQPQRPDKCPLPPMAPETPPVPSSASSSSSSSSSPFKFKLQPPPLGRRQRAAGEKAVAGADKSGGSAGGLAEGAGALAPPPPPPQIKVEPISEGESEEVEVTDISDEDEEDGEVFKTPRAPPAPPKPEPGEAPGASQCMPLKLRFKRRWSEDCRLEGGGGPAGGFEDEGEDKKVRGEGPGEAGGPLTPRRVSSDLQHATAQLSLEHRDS
# Outline: as §1
# ETV3L = target: T10, ETV3L (Homo sapiens, UniProt Q6ZN32 1-361)
# T10 sequence: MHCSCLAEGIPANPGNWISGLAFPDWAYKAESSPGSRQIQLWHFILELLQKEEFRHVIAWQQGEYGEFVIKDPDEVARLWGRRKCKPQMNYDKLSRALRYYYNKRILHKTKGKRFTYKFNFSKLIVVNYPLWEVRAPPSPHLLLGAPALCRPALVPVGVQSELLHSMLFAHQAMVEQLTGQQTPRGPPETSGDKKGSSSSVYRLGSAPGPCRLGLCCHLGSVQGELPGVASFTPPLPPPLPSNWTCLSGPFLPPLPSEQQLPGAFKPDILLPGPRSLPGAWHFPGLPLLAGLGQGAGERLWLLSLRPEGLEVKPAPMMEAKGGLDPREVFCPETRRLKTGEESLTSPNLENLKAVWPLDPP
# Outline: as §1
# ETS2 = target: T11, ETS2 (Homo sapiens, UniProt P15036 1-469)
# T11 sequence: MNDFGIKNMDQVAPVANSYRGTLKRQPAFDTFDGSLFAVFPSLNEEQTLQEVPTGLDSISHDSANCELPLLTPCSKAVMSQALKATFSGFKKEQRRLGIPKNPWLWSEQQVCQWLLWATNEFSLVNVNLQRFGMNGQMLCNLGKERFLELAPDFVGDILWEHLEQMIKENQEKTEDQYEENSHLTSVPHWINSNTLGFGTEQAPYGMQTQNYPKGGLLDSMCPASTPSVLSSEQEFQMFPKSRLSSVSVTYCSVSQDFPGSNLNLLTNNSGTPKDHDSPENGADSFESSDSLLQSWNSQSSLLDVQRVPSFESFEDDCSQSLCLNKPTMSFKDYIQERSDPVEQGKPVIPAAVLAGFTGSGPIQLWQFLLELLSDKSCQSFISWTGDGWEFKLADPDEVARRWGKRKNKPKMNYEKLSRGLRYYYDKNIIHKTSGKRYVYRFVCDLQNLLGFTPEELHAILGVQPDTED
# Outline: as §1
# ETV7 = target: T12, ETV7 (Homo sapiens, UniProt Q9Y603 1-341)
# T12 sequence: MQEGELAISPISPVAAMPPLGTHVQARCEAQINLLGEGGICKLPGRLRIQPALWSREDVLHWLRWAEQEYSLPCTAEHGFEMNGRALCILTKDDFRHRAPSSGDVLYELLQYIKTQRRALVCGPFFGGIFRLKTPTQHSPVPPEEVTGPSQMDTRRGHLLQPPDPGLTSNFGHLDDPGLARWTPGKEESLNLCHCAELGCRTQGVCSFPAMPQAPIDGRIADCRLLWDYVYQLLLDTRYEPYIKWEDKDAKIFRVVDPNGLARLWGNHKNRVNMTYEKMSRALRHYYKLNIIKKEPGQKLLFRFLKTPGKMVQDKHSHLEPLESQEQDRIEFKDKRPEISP
# Outline: as §1
# ETV3 = target: T13, ETV3 (Homo sapiens, UniProt P41162-2 1-143)
# T13 sequence: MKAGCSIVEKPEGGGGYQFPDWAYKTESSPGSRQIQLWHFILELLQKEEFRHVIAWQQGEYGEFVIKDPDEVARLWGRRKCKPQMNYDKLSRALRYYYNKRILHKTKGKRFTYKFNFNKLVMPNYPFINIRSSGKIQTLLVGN
# Outline: as §1
# ETV6 = ETV6 (Homo sapiens, UniProt P41212 1-452)
# ETV6, sequence (P41212 whole entry): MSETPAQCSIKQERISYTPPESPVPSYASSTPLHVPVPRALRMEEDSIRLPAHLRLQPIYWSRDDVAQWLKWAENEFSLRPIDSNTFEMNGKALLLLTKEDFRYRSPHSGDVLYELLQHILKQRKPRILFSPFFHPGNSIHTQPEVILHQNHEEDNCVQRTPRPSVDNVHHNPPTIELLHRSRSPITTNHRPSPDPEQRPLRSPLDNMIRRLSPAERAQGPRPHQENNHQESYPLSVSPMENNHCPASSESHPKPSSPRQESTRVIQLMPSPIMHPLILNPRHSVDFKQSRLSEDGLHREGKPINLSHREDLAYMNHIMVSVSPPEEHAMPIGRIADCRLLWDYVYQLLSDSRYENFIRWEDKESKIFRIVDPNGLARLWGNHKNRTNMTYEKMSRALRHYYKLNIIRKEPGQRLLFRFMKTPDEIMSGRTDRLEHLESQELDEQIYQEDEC
# Outline: as §1
sequence,measurement,setting,value
CACATG,binding signal,ELK1,"1.1 fold enrichment (6-mer frequency, TF over GST control)"
same,binding signal,GABPA,"1.07 fold enrichment (6-mer frequency, TF over GST control)"
same,binding signal,ERG,"1.07 fold enrichment (6-mer frequency, TF over GST control)"
same,binding signal,ELF1,"1.16 fold enrichment (6-mer frequency, TF over GST control)"
same,binding signal,EHF,"1.16 fold enrichment (6-mer frequency, TF over GST control)"
same,binding signal,FEV,"1.11 fold enrichment (6-mer frequency, TF over GST control)"
same,binding signal,ETV5,"1.1 fold enrichment (6-mer frequency, TF over GST control)"
same,binding signal,ELF4,"1.09 fold enrichment (6-mer frequency, TF over GST control)"
same,binding signal,ELK4,"1.23 fold enrichment (6-mer frequency, TF over GST control)"
same,binding signal,ETV2,"1.12 fold enrichment (6-mer frequency, TF over GST control)"
same,binding signal,ELF3,"1.04 fold enrichment (6-mer frequency, TF over GST control)"
same,binding signal,ETV1,"1.1 fold enrichment (6-mer frequency, TF over GST control)"
same,binding signal,ERF,"1.12 fold enrichment (6-mer frequency, TF over GST control)"
same,binding signal,ETV3L,"1.03 fold enrichment (6-mer frequency, TF over GST control)"
same,binding signal,ETS2,"1.11 fold enrichment (6-mer frequency, TF over GST control)"
same,binding signal,ETV7,"1.03 fold enrichment (6-mer frequency, TF over GST control)"
same,binding signal,ETV3,"1.07 fold enrichment (6-mer frequency, TF over GST control)"
same,binding signal,ETV6,"1.06 fold enrichment (6-mer frequency, TF over GST control)"
